# Laboratory results reported in the supplement of paper PMC11417369.
# ± gives the standard deviation of the averaged measurements. Whole data set: some 25,000 sequences, median “ln(normalized median fluorescence intensity)” near 10, cut for the highest 2% near 12. The entries come from a sample that favours the highest values as a whole.
# System: PfAP2-G AP2 domain (GST-tagged)
# Experiment: gcPBM binding intensity (ln(normalized median fluorescence intensity)); higher = stronger DNA binding
# Method in brief: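 The binding buffer was 1× PBS containing 1% milk, 0.2 mg/ml BSA, 0.5% salmon testes DNA and 0.03% Triton X-100. In it, GST-tagged P. falciparum DNA-binding domains expressed in E. coli were applied for 1 h to an Agilent 4 × 180k array of primer-extended double-stranded 36-bp intergenic genomic probes plus negative controls. Binding intensity, read with Alexa488 anti-GST antibody and a 488 nm scan, is the highest Masliner-normalised natural-log median intensity across replicate spots of either probe orientation.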
row,Sequence,gcPBM binding intensity (ln)
1,ACATATAAATTGTGTACACATATATATATATTTTTT [CACACA_site5946],11.8 ± 1
2,ATATTATACCCGTGTACACATTATAACCATATATAA [CACACA_site5933],11.7 ± 0.82
3,TTTTTTTTTTTTTTTTTTTTTTTGCTCAGTGTGGTA [CACACA_negctrl_site29],9.95 ± 0.56
4,ATATATATATATATATGTACACATATATGTGTTTGT [XGTACX_site62],11.4 ± 0.88
5,AATAAATAAATATATTGTACATATATATATATATAT [XGTACX_site8627],11 ± 0.53
6,TATGTTAAAAAAAAATGTACATATGTTTTTGTTAAA [XGTACX_site4754],11.2 ± 0.86
7,TTTTTTAACCTTTTATGTACACAATATTTAACATTT [XGTACX_site1170],11.6 ± 0.95
8,TATATATACATACGTACACACAAATATTAAAATATA [CACACA_site1951],11.5 ± 1.1
9,ACATATTAATTATAAAGTACATATATATATATATAT [XGTACX_site4540],11.3 ± 0.79
10,AATTAAAATAGTAATACACACTTCATAGGAAATGAT [CACACA_site5045],9.83 ± 0.014
11,AATAATTTAATACATACACACGTATATCTTTTTTTT [CACACA_site8632],9.955 ± 0.078
12,ACAATATAGATTAAAAGTACAAATAGTAAATTATAT [XGTACX_site3165],11.2 ± 0.71
13,CATTTTATTTTAATATGTACTTAAAGAAAAAAAATT [XGTACX_site7670],11.2 ± 0.82
14,AAATTATTTCCGTGTACACATAAATATATATTTTAT [CACACA_site5121],11.8 ± 0.83
15,TTAAAATTATAATACGTACACACCTTATCTTTTTGG [CACACA_site278],11.5 ± 0.86
16,TATATAAAAAGTAATTGTACATATATATATATATAT [XGTACX_site7953],10.9 ± 0.68
17,TATATATATTTATGTACACACATATATACCTTTCAT [CACACA_site5479],11.4 ± 0.86
18,AATTATTTTAAATATTGTACTATTACAGAATGGTGT [XGTACX_site5693],11 ± 0.56
19,GTTGTTATATAAAGGAGTACATAATAACACAAATAT [XGTACX_site615],11.7 ± 1.2
20,AATTTTTTTTTTAGACGTACAAGAAAAAACAAAAAA [XGTACX_site4990],11.7 ± 0.75
21,ATTTAAGTAGTACATACACACACATATACAAAAAGA [CACACA_site9317],11.7 ± 1.3
22,TGTATGTATGTATTATTTGTTATTTTAATTTTTTTG [TGCATGCA_negctrl_site256],10.36 ± 0.085
23,AATTTTATTTAATTTTTTTGGGAAATGATAAAATTT [CACACA_negctrl_site934],9.88 ± 0.2

row,Sequence,gcPBM binding intensity (ln)
1,ACATCATATTAAGAAAGTACAAAAAGAGAACATATA [XGTACX_site1268],11 ± 0.4
2,TATTCCCCCCAACACACACACACACCGACATACCAC [CACACA_site8723],11.8 ± 1.1
3,ATTTTAAATATTTGTGGTACCCCTTTTTTGTAACAA [XGTACX_site5590],11.8 ± 1.1
4,TTCTTTAAAATATTATGTACACATTGCGAACAGTTT [XGTACX_site5418],11.7 ± 1
5,TAAATTAATAAAAAGTGTACATAATATACATATATA [XGTACX_site8604],11.3 ± 0.66
6,CGCCCACAGATATATACACACATATATAAATAAATA [CACACA_site6877],10.1 ± 0.3
7,AAAGATAAAATATATACACACACATAAATACGTACA [CACACA_site8275],11.3 ± 0.88
8,ATAAAATAAATATAACCACACACGAAAGAGAGAGAA [CACACA_site9075],10.09 ± 0.057
9,TTTTTTTTTGGGTGTACACATGAATATATATTTTTT [CACACA_site5254],11.7 ± 0.95
10,GCCCCCTAAAAAATTACACACGAAAAAAATGAATTT [CACACA_site9128],11.7 ± 1.2
11,CAGTTATTTTAATGTGGTACACAATTTTAAAATTAT [XGTACX_site8571],11.5 ± 0.93
12,CCCTTTTCTAAATATTGTACGTATAAATTATATTAC [XGTACX_site7676],11.7 ± 0.88
13,TATTACCCATATTATACACACATATATTATATATAT [CACACA_site1567],10.3 ± 0.2
14,TATTATCTGTAGTGTACACATATTATATAGTACTTT [CACACA_site4582],11.8 ± 1
15,AAGTTATTTATATATACACACAAATATAAATAATAT [CACACA_site1228],9.97 ± 0.014
16,ATGTTCTTTAAAACCACACACCCCCCAACCCCCCTC [CACACA_site2373],11.7 ± 1
17,TATATTAAAATTTACTGTACTTTTTTTATTTTAAAA [XGTACX_site4077],11.6 ± 1.1
18,TTTTTTAAATTTTGAATTATAACTACATTAAAGAAA [GTGCAC_negctrl_site279],9.8 ± 0.33
19,TCTTTTTGTTCGTGTACACACATGAAATTTATAAAA [CACACA_site1619],11.8 ± 1.1
20,TTCCAAAATTGCACATGTACAAAATTCTCCAATATG [XGTACX_site3419],10.9 ± 0.62
21,TCATATTCCAAGTGTACACATAAATCCCTAATAACA [CACACA_site5167],11.7 ± 0.94
22,AAAAATTTATTTTGTTTTTTAAGATTTTTTTTTTTT [CACACA_negctrl_site1210],9.46 ± 0.028
23,TATATATATATATATGTACACACATATATACCTTTC [CACACA_site8854],11.3 ± 0.71

row,Sequence,gcPBM binding intensity (ln)
1,CGAATATATTCTAGACGTACTATATAATATATATAT [XGTACX_site4953],11.1 ± 0.69
2,ATGTGTTGGGAAAAGGCATGCACTTTTTTTTTTTTT [TGCATGCA_site707],10.2 ± 0.11
3,TTTTTTTTTTTTTTTGCATGCAGGTTTTTACCCCTT [TGCATGCA_site381],9.84 ± 0.51
4,TTTATTTATTATTATGTACACACTATATTAAAACAT [CACACA_site700],11.4 ± 0.87
5,GAGTTAATATTTAAAAGTACAAGATGAATGTAAAAA [XGTACX_site5810],11.3 ± 0.78
6,CACCCACCCACATACACACACATACACATATATATA [CACACA_site1722],10.2 ± 0.25
7,ATATACATATAGGATGCACACATAATTCAAATACAA [CACACA_site8120],10.1 ± 0.22
8,TACATTTATAATAATACACACATAAATTTACATTTT [CACACA_site3463],10.1 ± 0.16
9,AAAGATAAAATATTATGTACATATATATATATATAT [XGTACX_site5079],11.1 ± 0.56
10,AAATAAATAAATAGACGTACAAAAATATTATACATT [XGTACX_site6776],11.2 ± 0.8
11,TATCATATATGAAGGTGTACGATTTATTATATAAAT [XGTACX_site7010],11.4 ± 0.95
12,AGGCACAAAATTAAATGTACATATATATATATATAT [XGTACX_site3323],11 ± 0.6
13,TTAAAAGAAAATAGGTGTACACATAATATATACATA [XGTACX_site7697],11.8 ± 1
14,TCTTGTTTATCAACAGCACACACAACAACAACAACA [CACACA_site8046],10.1 ± 0.23
15,AGGTACTTTTTTAAAACACACATATAACATATACAC [CACACA_site6629],11.3 ± 1.1
16,TATATTAAAAAAGAGGTGCATTCGTAAGAGGTTAAA [GTGCAC_site9720],10.05 ± 0.064
17,TTTTTTTTTTTTTTTTTTTTTTTATGTTCTTAAAAA [GTGCAC_negctrl_site62],9.56 ± 0.35
18,ATCATAAAAGTATACACACATACATACATATGTACA [CACACA_site2641],10.8 ± 0.45
19,AAAATAATAAAAAACTGTACGAATTAAAAATTAACA [XGTACX_site8454],11.1 ± 0.8
20,AACACATAAAAAAGGTGTACCATAAAATATACATAC [XGTACX_site4478],11.4 ± 0.76
21,TGCTGTATATTTTTCTGTACACATTTATATATTCCA [XGTACX_site6244],11.6 ± 0.87
22,GTATGTATGTATGTATGTACGTATGTATGTATATAT [XGTACX_site3369],11.6 ± 0.98
23,CTATTTTGGATGTGTACACATATATATATTTATATT [CACACA_site5706],11.7 ± 0.85

row,Sequence,gcPBM binding intensity (ln)
1,GAAAACAAATATGTAGCACACATTCACATAATATAT [CACACA_site8731],9.97 ± 0.014
2,CTATTTTTTGTATAAACATGCATATAGTAGATATGG [TGCATGCA_site670],10.1 ± 0.23
3,ATATGATTAATTAAGTGTACGTATTTATAATTATAA [XGTACX_site5783],11.7 ± 1
4,TCCTTACCTATTAAAGCATGCTCGAATATATATTTT [TGCATGCA_site53],9.81 ± 0.18
5,ATATGATCATTTTATCATTTTGCTTTTTCTTTTTTT [CACACA_negctrl_site1325],9.4 ± 0.42
6,TAAATTTTTTTTTTTTGTACACAAAAATATAATATT [XGTACX_site8151],11.4 ± 0.98
7,ATACATTCTAATACGTGTACATATATATATATATAT [XGTACX_site1881],11.4 ± 0.81
8,TCCTAATGCTACCACACACACAAAAACAAATAATAA [CACACA_site2610],10.5 ± 0.57
9,AAATTACTTTCACAGTGTACTTGGAAAAAAAAAAGA [XGTACX_site1046],11.3 ± 0.8
10,AATTTTATTTAAAGTGCATGTAAAATTAAAACTTTT [TGCATGCA_site989],10 ± 0.057
11,AAATTATATATAAAATGTACATATGTAGGTAATTTT [XGTACX_site5047],10.9 ± 0.49
12,TGTTAATAAAGGTGTACACAAAATAAAAAAAATTAT [CACACA_site4288],11.7 ± 0.92
13,TATATTAATATGAAAAGTACACATTCTATATATATA [XGTACX_site929],11.4 ± 0.91
14,TTTATTTATATTTATACACACAAACATAATACTACT [CACACA_site7039],10.3 ± 0.28
15,TAAGAAAAAGGCACACGTACATAATTCAAAATAAAT [XGTACX_site982],11.3 ± 0.67
16,AAAAAAAAAAAAAAAGGTACACAAATACGTCCTGCA [XGTACX_site3354],11.5 ± 0.74
17,ATGTTCTTATTATTGGTGCAAGAATACACAAGAAAA,10.4 ± 0.45
18,TGCTCTAATTTATATACACACAAATATGTACACATA [CACACA_site7845],11.7 ± 1.2
19,TGTTTTGTTTTTTGGGGTACATGTTTTGTATTATAT [XGTACX_site7997],11.6 ± 0.78
20,ATATAGTAAATTGGTAGTACATAAAATGATTTTATG [XGTACX_site4143],11.6 ± 0.95
